Measured values published in PubChem BioAssay AID1159580 (chemical genetic matrix, 2015).
Where “and” joins values, the source holds several entries; their conditions need not be identical. Identical values can stand only once. Out of some 5,500 compounds screened, about 2,000 (36%) were called active. Inconclusive results (about 18%) are left out. Some of the results follow. Unmarked numbers belong to inactive results. Cut-off read from the data, not from the text of the source: active = normalized growth mostly below about 0.91 (no sharp cut-off); inconclusive = no clear call, values can overlap the other calls; inactive = mostly above about 0.92.

Assay: chemical genetic growth profiling, strain panel (AID 1159580);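 note: tested at 20 µM; growth read once vehicle control cultures reached saturation at 30 °C; 1 = growth at the plate median or of vehicle wells; lower values mean less growth of the strain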
Conditions: S. cerevisiae deletion strains, growth OD

Q: With `CC(=O)N1CCN(c2ccc(OCC3CO[C@](Cn4ccnc4)(c4ccc(Cl)cc4Cl)O3)cc2)CC1` (stereo partly drawn) as the compound, how does the normalized growth (locus YAL021C, strain ccr4, active compounds read low) read?
A: 0.196 (active)

Q: What about the normalized growth (locus YAL026C, strain drs2, active compounds read low) of the same compound?
A: 0.0754 (active)

Q: And the normalized growth (locus YAL030W, strain snc1, active compounds read low)?
A: 0.0875 (active)

Q: What about the normalized growth (locus YBL061C, strain skt5, active compounds read low) of the same compound?
A: 0.0954 (active)

Q: And the normalized growth (locus YBR009C, strain hhf1, active compounds read low)?
A: 0.0917 (active)

Q: What about the normalized growth (locus YBR021W, strain FUR4, active compounds read low) of the same compound?
A: 0.163 (active)

Q: What about the normalized growth (locus YBR023C, strain chs3, active compounds read low) of the same compound?
A: 0.0942 (active)

Q: And the normalized growth (locus YBR171W, strain sec66, active compounds read low)?
A: 0.162 (active)

Q: What about the normalized growth (locus YBR229C, strain ROT2, active compounds read low) of the same compound?
A: 0.124 (active)

Q: And the normalized growth (locus YBR231C, strain swc5, active compounds read low)?
A: 0.0937 (active)

Q: And the normalized growth (locus YBR279W, strain paf1, active compounds read low)?
A: 0.0988 (active)

Q: What about the normalized growth (locus YCL011C, strain gbp2, active compounds read low) of the same compound?
A: 0.0885 (active)

Q: And the normalized growth (locus YCL016C, strain dcc1, active compounds read low)?
A: 0.102 (active)

Q: What about the normalized growth (locus YCL029C, strain bik1, active compounds read low) of the same compound?
A: 0.087 (active)

Q: What about the normalized growth (locus YCL061C, strain MRC1, active compounds read low) of the same compound?
A: 0.0977 (active)

Q: What about the normalized growth (locus YCL069W, strain vba3, active compounds read low) of the same compound?
A: 0.0793 (active)

Q: What about the normalized growth (locus YCR088W, strain abp1, active compounds read low) of the same compound?
A: 0.111 (active)

Q: What about the normalized growth (locus YDL005C, strain med2, active compounds read low) of the same compound?
A: 0.327 (active)

Q: What about the normalized growth (locus YDL035C, strain GPR1, active compounds read low) of the same compound?
A: 0.0672 (active)

Q: What about the normalized growth (locus YDL040C, strain nat1, active compounds read low) of the same compound?
A: 0.113 (active)

Q: What about the normalized growth (locus YDL074C, strain BRE1, active compounds read low) of the same compound?
A: 0.157 (active)

Q: And the normalized growth (locus YDL101C, strain DUN1, active compounds read low)?
A: 0.086 (active)

Q: What about the normalized growth (locus YDL134C, strain PPH21, active compounds read low) of the same compound?
A: 0.0637 (active)

Q: What about the normalized growth (locus YDL185W, strain tfp1, active compounds read low) of the same compound?
A: 0.542 (active)

Q: And the normalized growth (locus YDL192W, strain arf1, active compounds read low)?
A: 0.156 (active)

Q: What about the normalized growth (locus YDR001C, strain nth1, active compounds read low) of the same compound?
A: 0.105 (active)

Q: What about the normalized growth (locus YDR069C, strain doa4, active compounds read low) of the same compound?
A: 0.228 (active)

Q: And the normalized growth (locus YDR101C, strain arx1, active compounds read low)?
A: 0.101 (active)

Q: What about the normalized growth (locus YDR137W, strain rgp1, active compounds read low) of the same compound?
A: 0.449 (active)

Q: What about the normalized growth (locus YDR150W, strain NUM1, active compounds read low) of the same compound?
A: 0.0966 (active)

Q: What about the normalized growth (locus YDR159W, strain sac3, active compounds read low) of the same compound?
A: 0.135 (active)

Q: And the normalized growth (locus YDR162C, strain NBP2, active compounds read low)?
A: 0.0614 (active)

Q: What about the normalized growth (locus YDR195W, strain ref2) of the same compound?
A: 0.254 (active)

Q: What about the normalized growth (locus YDR297W, strain sur2, active compounds read low) of the same compound?
A: 0.1 (active)

Q: What about the normalized growth (locus YDR318W, strain mcm21, active compounds read low) of the same compound?
A: 0.0866 (active)

Q: What about the normalized growth (locus YDR334W, strain swr1, active compounds read low) of the same compound?
A: 0.0914 (active)

Q: And the normalized growth (locus YDR335W, strain msn5, active compounds read low)?
A: 0.101 (active)

Q: And the normalized growth (locus YDR388W, active compounds read low)?
A: 0.0742 (active)

Q: What about the normalized growth (locus YDR392W, strain spt3, active compounds read low) of the same compound?
A: 0.106 (active)

Q: What about the normalized growth (locus YDR502C, strain sam2, active compounds read low) of the same compound?
A: 0.0927 (active)

Q: What about the normalized growth (locus YEL003W, strain gim4, active compounds read low) of the same compound?
A: 0.0768 (active)

Q: And the normalized growth (locus YEL037C, strain rad23, active compounds read low)?
A: 0.129 (active)

Q: And the normalized growth (locus YEL061C, strain CIN8 (second series), active compounds read low)?
A: 0.084 (active)

Q: And the normalized growth (locus YEL061C, strain CIN8, active compounds read low)?
A: 0.0807 (active)

Q: And the normalized growth (locus YER015W, strain faa2, active compounds read low)?
A: 0.0977 (active)

Q: And the normalized growth (locus YER016W, strain bim1, active compounds read low)?
A: 0.0966 (active)

Q: And the normalized growth (locus YER110C, active compounds read low)?
A: 0.129 (active)

Q: And the normalized growth (locus YER111C, strain swi4, active compounds read low)?
A: 0.123 (active)

Q: What about the normalized growth (locus YER155C, strain BEM2 (second series), active compounds read low) of the same compound?
A: 0.329 (active)

Q: And the normalized growth (locus YER155C, strain BEM2, active compounds read low)?
A: 0.0986 (active)

Q: What about the normalized growth (locus YER167W, strain BCK2, active compounds read low) of the same compound?
A: 0.064 (active)

Q: What about the normalized growth (locus YFR010W, strain ubp6, active compounds read low) of the same compound?
A: 0.302 (active)

Q: What about the normalized growth (locus YGL078C, strain dbp3, active compounds read low) of the same compound?
A: 0.908 (active)

Q: And the normalized growth (locus YGL086W, strain mad1, active compounds read low)?
A: 0.0803 (active)

Q: And the normalized growth (locus YGL167C, strain pmr1, active compounds read low)?
A: 0.191 (active)

Q: What about the normalized growth (locus YGL173C, strain kem1, active compounds read low) of the same compound?
A: 0.226 (active)

Q: What about the normalized growth (locus YGL227W, strain vid30, active compounds read low) of the same compound?
A: 0.0914 (active)

Q: And the normalized growth (locus YGL240W, strain doc1, active compounds read low)?
A: 0.166 (active)

Q: What about the normalized growth (locus YGL248W, strain PDE1, active compounds read low) of the same compound?
A: 0.0653 (active)

Q: And the normalized growth (locus YGL253W, strain hxk2, active compounds read low)?
A: 0.0717 (active)

Q: What about the normalized growth (locus YGR078C, strain PAC10, active compounds read low) of the same compound?
A: 0.0678 (active)

Q: And the normalized growth (locus YGR135W, strain pre9, active compounds read low)?
A: 0.0918 (active)

Q: And the normalized growth (locus YGR229C, strain SMI1, active compounds read low)?
A: 0.0729 (active)

Q: What about the normalized growth (locus YGR252W, strain gcn5, active compounds read low) of the same compound?
A: 0.213 (active)

Q: And the normalized growth (locus YHR013C, strain ard1, active compounds read low)?
A: 0.139 (active)

Q: And the normalized growth (locus YHR027C, strain rpn1, active compounds read low)?
A: 0.174 (active)

Q: What about the normalized growth (locus YHR030C, strain SLT2, active compounds read low) of the same compound?
A: 0.0646 (active) and 0.118 (active)

Q: And the normalized growth (locus YHR079C, strain IRE1 (second series), active compounds read low)?
A: 0.0993 (active)

Q: And the normalized growth (locus YHR079C, strain IRE1, active compounds read low)?
A: 0.155 (active)

Q: What about the normalized growth (locus YHR094C, strain hxt1, active compounds read low) of the same compound?
A: 0.0943 (active)

Q: And the normalized growth (locus YHR129C, strain ARP1, active compounds read low)?
A: 0.0814 (active)

Q: And the normalized growth (locus YHR142W, strain chs7, active compounds read low)?
A: 0.0981 (active)

Q: What about the normalized growth (locus YHR200W, strain rpn10, active compounds read low) of the same compound?
A: 0.133 (active)

Q: What about the normalized growth (locus YIL066C, strain RNR3, active compounds read low) of the same compound?
A: 0.0659 (active)

Q: And the normalized growth (locus YIL073C, strain SPO22, active compounds read low)?
A: 0.202 (active)

Q: What about the normalized growth (locus YIL125W, strain kgd1, active compounds read low) of the same compound?
A: 0.964

Q: What about the normalized growth (locus YIR030C, strain dcg1, active compounds read low) of the same compound?
A: 0.0973 (active)

Q: And the normalized growth (locus YJL092W, strain hpr5, active compounds read low)?
A: 0.093 (active)

Q: And the normalized growth (locus YJL095W, strain BCK1 (second series), active compounds read low)?
A: 0.0703 (active)

Q: And the normalized growth (locus YJL095W, strain BCK1, active compounds read low)?
A: 0.0666 (active) and 0.127 (active)

Q: What about the normalized growth (locus YJL115W, strain asf1, active compounds read low) of the same compound?
A: 0.113 (active)

Q: And the normalized growth (locus YJL129C, strain trk1, active compounds read low)?
A: 0.117 (active)

Q: And the normalized growth (locus YJL134W, strain LCB3, active compounds read low)?
A: 0.0818 (active)

Q: And the normalized growth (locus YJL154C, strain vps35, active compounds read low)?
A: 0.123 (active)

Q: What about the normalized growth (locus YJL164C, strain tpk1, active compounds read low) of the same compound?
A: 0.0872 (active)

Q: What about the normalized growth (locus YJL166W, strain qcr8, active compounds read low) of the same compound?
A: 0.0816 (active)

Q: What about the normalized growth (locus YJL168C, strain set2, active compounds read low) of the same compound?
A: 0.0995 (active)

Q: And the normalized growth (locus YJL187C, strain SWE1 (second series), active compounds read low)?
A: 0.0726 (active)
